From PubChem BioAssay (NCI)
Compounds without any hit were thinned out: in the full panel of roughly 83,000, 20% have a hit.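 Negative percent growth values reflect cell death: -40 means 40% of the cells present at the start died, and -100 means all died.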 Calls of active or inactive are those of the source. How the source made its calls: active means growth percent below 10; inactive means the rest.

Key:
Assay in all cases: NCI-60 one-dose screen, 48 h (100 = growth as untreated, 0 = no growth, -100 = all killed)
Conditions in all cases: 10 µM unless noted
[1] = system: NCI-H23 lung
[2] = system: NCI-H226 lung
[3] = system: NCI-H322M lung
[4] = system: HOP-62 NSCLC
[5] = system: NCI-H460 lung
[6] = system: 786-0 renal
[7] = system: MDA-MB-231 breast
[8] = system: SF-268 CNS
[9] = system: M14 melanoma
[10] = system: PC-3 prostate
[11] = system: UACC-62 melanoma
[12] = system: SK-MEL-28 melanoma
[13] = system: SN12C renal
[14] = system: UO-31 renal
[15] = system: OVCAR-5 ovarian
[16] = system: NCI/ADR-RES ovarian
[17] = system: MDA-MB-435 melanoma
[18] = system: SW-620 colon
[19] = system: HCT-116 colon
[20] = system: KM12 colon

Measured: growth

CC[C@H](C)[C@H](NC(=O)Nc1ccccc1)C(=O)N(C)[C@H](C[C@@H](OC(C)=O)c1nc(C(=O)N[C@@H](Cc2ccccc2)C[C@H](C)C(=O)OC)cs1)C(C)C
inactive: [1] 23.6% | [2] 24.5% | [3] 48.4% | [4] 20.3% | [6] 18.1% | [8] 18.8% | [10] 21.6% | [11] 15.1% | [12] 52.1% | [13] 46.6% | [14] 26.7% | [15] 28.9% | [16] 59.1% | [18] 17%
active: [5] 1.7% | [7] -4.27% | [9] -7.55% | [17] -36.7% | [19] 6.85% | [20] 4.31%

CC(=O)O[C@H]1CC[C@H]2[C@@H]3CC[C@H]4CC=C(C)C[C@]4(C)[C@H]3CC[C@]12C
inactive: [1] 104% | [2] 103% | [3] 104% | [4] 98.9% | [5] 113% | [6] 100% | [7] 109% | [8] 100% | [9] 101% | [10] 99.3% | [11] 98.5% | [12] 112% | [13] 101% | [14] 92.3% | [15] 92.1% | [16] 109% | [17] 106% | [18] 109% | [19] 103% | [20] 103%

O=C1NC(=S)NC(=O)C1=Cc1ccccc1
inactive: [1] 86.2% | [2] 98.3% | [3] 119% | [4] 101% | [5] 104% | [6] 123% | [7] 104% | [8] 110% | [9] 108% | [10] 96.3% | [11] 106% | [12] 122% | [13] 106% | [14] 87.7% | [15] 100% | [16] 97.7% | [17] 124% | [18] 96% | [19] 107% | [20] 109%

Cc1ccc(C[As+](c2ccccc2)(c2ccccc2)c2ccccc2)cc1
active: [1] -11.1% | [2] 8.52% | [4] 9.44% | [5] 2.34% | [9] 4.54% | [10] 7.95% | [11] 8.38% | [13] 3.83% | [17] -10.3% | [19] 2.52% | [20] 3.2%
inactive: [3] 18.6% | [6] 13.5% | [7] 10.6% | [8] 24.1% | [12] 37.2% | [14] 69% | [15] 31.8% | [16] 99.2% | [18] 11.9%

CC1(C)CC2(CC(C)(C)c3cc(O)c(O)cc32)c2cc(O)c(O)cc21
inactive: [1] 108% | [2] 85.7% | [3] 102% | [4] 95.9% | [5] 97.7% | [6] 94% | [7] 91.5% | [8] 88.6% | [9] 98.1% | [10] 90.9% | [11] 83.3% | [12] 97% | [13] 94.2% | [14] 75.2% | [15] 93% | [16] 103% | [17] 84.8% | [18] 95.7% | [19] 85.4% | [20] 94.4%

CC1(C)N=C(N)N=C(N)N1c1cccc(C(=O)Nc2cccc(S(=O)(=O)F)c2)c1
inactive: [1] 107% | [2] 99% | [3] 100% | [4] 105% | [5] 97.3% | [6] 99.5% | [7] 113% | [8] 112% | [9] 102% | [10] 97.1% | [11] 99% | [12] 103% | [13] 101% | [14] 78.5% | [15] 89.4% | [16] 104% | [17] 98.4% | [18] 93.5% | [19] 101% | [20] 102%

CC(=O)C1C(=O)N(C)C(=O)N(C)C1=O
inactive: [1] 121% | [2] 95.4% | [3] 107% | [4] 98.6% | [5] 102% | [6] 107% | [7] 117% | [8] 113% | [9] 110% | [10] 94.9% | [11] 110% | [12] 106% | [13] 104% | [14] 96.1% | [15] 99.7% | [16] 113% | [17] 94.4% | [18] 103% | [19] 106% | [20] 107%

CC1COC(=O)C1 (stereo not given)
inactive: [1] 104% | [2] 96.7% | [3] 100% | [4] 99.6% | [5] 102% | [6] 95.1% | [7] 120% | [8] 109% | [9] 102% | [10] 102% | [11] 106% | [12] 103% | [13] 98.4% | [14] 90.4% | [15] 102% | [16] 106% | [17] 102% | [18] 97.8% | [19] 102% | [20] 99.8%
